The text below walks through data of PubChem BioAssay AID2501 (Southern Research Specialized Biocontainment Screening …, 2010).

Molecules are shown by their SMILES. The campaign covered roughly 2,200 compounds. About 1,200 (55%) were called active. No cut-off is given here; in the data, nearly all actives have IC50 up to about 92 µM. The set was probably picked from earlier hits. Some of the results follow.

A short description of this assay: counter assay for TAg ATPase ADP read-out – biochemical, ADP-Hunter, fluorescence, counter-screen (AID 2501).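 For inhibition: 0% = enzyme with vehicle and 100% = reference inhibitor wells; higher means more inhibition.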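 Note: purified T antigen ATPase.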 Particulars: series mostly up to 100 µM; inhibition: at the top concentration. (In general: The purpose of a counterscreen is to sort out artefacts and off-target activity.)
The IC50 is the concentration that gives 50% inhibition. Take `C1=Cc2ccccc2Nc2ccccc21`: the IC50 is 4.79 µM (active).
As to `Oc1ccc(/C=N/NP(=S)(c2ccccc2)c2ccccc2)cc1O`, the IC50 was 35.3 µM (active).
One may read the inhibition as the change of the read-out against control, counted positive when it falls. Consider `CN(C)[C@@H]1C(=O)C(C(N)=O)=C(O)[C@@]2(O)C(=O)C3=C(O)c4c(O)cccc4[C@@](C)(O)[C@H]3C[C@@H]12`, for which the “inhibition” value was 6.46% (inactive).
For `CC[C@H](C)/C=C(C)/C=C/C1=CC2=C(Cl)C(=O)[C@@](C)(OC(C)=O)C(=O)C2=CO1`, the “inhibition” value is -25.2% (inactive).
`O=C(O)c1cc[c]([Hg][Cl])cc1`: the “inhibition” value is 1.39% (inactive).
With `Cc1ccc2c(c1)=NC(=O)/C(=C/c1c(O)[nH]c(=O)[nH]c1=O)C=2`, the “inhibition” value is 0.6% (inactive).
In the case of `O=C1NC(=O)N(c2cccc(Cl)c2)C(=O)/C1=C\c1ccc(Sc2nc3ccccc3[nH]2)o1`, the “inhibition” value was 19.3% [at 50 µM] (inactive).
The same measure, in the same setting: under `N/C(=N\N=C/c1ccc(-c2ccc(O)c(C(=O)O)c2)o1)N[N+](=O)[O-]` stands 10.8% (inactive).
For `CN1C2CCC1CC(=NO)C2`, the “inhibition” value is 23.1% (inactive).
With `O=C(O)c1cccc2c1NC(C(=O)O)C1CC(Sc3ccccc3[N+](=O)[O-])C(Cl)C21` (centres undefined), the “inhibition” value is -28.6% (inactive).
`COC(=O)C1=Nc2ccccc2/C1=C\c1c(O)n(-c2ccc(OC)cc2)c(=O)[nH]c1=O`: the “inhibition” value was 4.61% (inactive).
`CNC(=O)Oc1ccc(-c2cn3cc(Cl)ccc3n2)cc1`: the “inhibition” value was 15% (inactive).
On the same count and under the same terms, the result for `O=C(O)c1c[nH]c2ccc(S(=O)(=O)N(CCCl)CCCl)cc12` reads -5.36% (inactive); that for `O=C(c1ccc2nc(-c3ccco3)c(-c3ccco3)nc2c1)N1CCC2(CC1)OCCO2`, -35.8% (inactive).
The same measure, in the same setting: the result for `CCCN1CCc2cccc3c2[C@H]1Cc1ccc(O)c(O)c1-3` reads -48.6% (inactive); that for `CN1C(=O)/C(=C/c2cccn2-c2ccc3ccccc3c2)C(=O)NC1=S`, -18.3% (inactive).
`CP(=O)(Nc1ccccc1)C(Cl)(Cl)Cl` (centres undefined): the “inhibition” value is -27.6% (inactive).
As for `Cc1ccccc1N1C(=O)NC(=O)/C(=C\c2cnn(-c3ccccc3)c2)C1=O`, the “inhibition” value was 26.2% (inactive).
As for `COc1cc2c(ccc3cc(OC)c(OC)c(O)c32)cc1O`, the IC50 was 39.6 µM (active).
Turning to `CC(C)Nc1ccc(Nc2ccccc2)cc1`, the IC50 was 5.82 µM (active).
As for `CCCCN1C(=O)/C(=C/C=C/c2ccco2)C(=O)NC1=S`, the “inhibition” value was -21.3% (inactive).
For `CC1=NCCc2c1[nH]c1cc(O)ccc21`, the IC50 was 4.35 µM (active).
As to `O=C(O)CCn1cc(C=C2C(=O)NC(=S)NC2=O)c(-c2cccc(Cl)c2)n1`, the “inhibition” value is 11.7% (inactive).
Consider `Cc1ccc2c(c1)C1CN(C)CCC1N2C(=O)Nc1cccc(C(F)(F)F)c1` (centres undefined), for which the “inhibition” value was 17.6% (inactive).
As for `CN(C)c1ccc(NC(=O)CN2C3CCCC2CC(NC(=O)c2ccccc2)C3)cc1` (centres undefined), the IC50 was 3.12 µM (active).
For the compound `C=C(C=O)CC1CC(O)[C@]2(C)OC3CC4OC5C[C@]6(C)O[C@]7(C)CCC8OC9C[C@]%10(C)OC%11C(C)=CC(=O)OC%11CC%10OC9C[C@@H](C)C8OC7CC6O[C@]5(C)CC5OC5C4OC3CC2O1` (some centres undefined), the “inhibition” value is 8.3% (inactive).
Still for that read-out and setting: the result for `O=C(CN1CCCC1=O)N1CCOCC1` reads 13.2% (inactive).
Regarding `O=C1N[C@H](Cc2ccccc2)C(=O)N2[C@@H]3[C@H](C[C@@H]12)c1ccccc1N3OOSc1ccccc1`, the “inhibition” value is -26.1% (inactive).
Regarding `COc1cc(C=C2C(=O)NC(=O)NC2=O)ccc1O`, the IC50 is 19.6 µM (active).
On the same count and under the same terms, the result for `N/C(=N\N=C\c1ccc(O)cc1O)N[N+](=O)[O-]` reads 4.1 µM (active).
For `CN1CCN(/N=C/c2c[nH]c3ccccc23)CC1`, the IC50 was 6.59 µM (active).
Regarding `COc1ccc(/C=C2/C(=O)NC(=S)N(C3CC3)C2=O)cc1CN1C(=O)c2ccccc2C1=O`, the “inhibition” value is 2.18% (inactive).
On the same count and under the same terms, the result for `COc1ccc(/C=C2/C(=O)N(Cc3ccco3)C(=O)N(C(C)C)C2=O)cc1` reads 23% (inactive); that for `O=C1NC(=O)N(c2ccccc2)C(=O)/C1=C/C=C/c1ccco1`, 12.3% [at 50 µM] (inactive).
In the case of `CCOc1cc(-c2ccc(N)c(OCC)c2)ccc1N`, the IC50 is 1.03 µM (active).
In the case of `O=C1NC(=S)N(c2ccc(F)cc2)C(=O)/C1=C\c1ccoc1`, the “inhibition” value was 21.9% (inactive).
Still for that read-out and setting: the result for `COc1cc2c(cc1OC)CC[N+](C)=C2` reads 10.2% (inactive).
Consider `O=C1NC(=O)N(c2ccc(Cl)cc2)C(=O)/C1=C\c1ccc(Sc2nc3ccccc3[nH]2)o1`, for which the “inhibition” value is 21.8% (inactive).
The same measure, in the same setting: under `CCCCN1C(=O)/C(=C/c2ccc(N(C)C)cc2)C(=O)N(Cc2ccco2)C1=O` stands 13.8% (inactive).
As for `CN(C)c1ccc(NC(=O)CN2C(=O)CN=C(c3ccccc3)c3ccccc32)cc1`, the IC50 is 9.96 µM (active).
The same measure, in the same setting: the result for `Nc1ccc2c(c1)Cc1ccccc1-2` reads 4.77 µM (active).
The same measure, in the same setting: the result for `CNC(=O)Oc1ccc2ncccc2c1` reads 24.1 µM (active); that for `COc1cccc(-n2c(/C=C/c3ccc(O)c(O)c3)nc3ccccc3c2=O)c1`, 7 µM (active).
In the case of `COc1ccc(N2C(=O)/C(=C/c3ccco3)C(=O)NC2=S)cc1`, the “inhibition” value is 20.8% [at 50 µM] (inactive).
